Shown are actives, neighbours in structure and some others; about 7.3% of the full set was active somewhere.
ELG1 genotox – induces genotoxicity in HEK293T cells with luciferase-tagged ELG1 | HEK293T ELG1-luciferase reporter, luminescence, 16 h | Potency, µM (titrated, usually from 46 µM), without a hit: at the top dose activity change, positive = activation, hits mostly activators | 330,000 compounds, 1.3% hits; further: % of control where 0% means no effect; nearly all actives have a fitted effect of over 60% in size
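Quantitative HTS format in 1536-well plates. HEK293T ELG1-luciferase reporter cells receive test compound and are incubated 16 hr at 37 °C, 5% CO2; ONE-Glo added, 30 min room temperature, then luminescence read.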
SMN2 splice up – enhancers of SMN2 splice variant expression. HEK293 SMN2-luciferase splicing reporter, luminescence, 30-36 h. Potency, µM (top dose mostly 46.1 µM), for the others: top-dose activity change, positive = activation, most hits filed as activators. 210,000 compounds, 2.8% hits. AID 1458; further: % of control where 0% means no effect; nearly all actives have a fitted effect of over 55% in size
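HEK293 cells carry an SMN2 minigene-luciferase reporter in which exon 7 inclusion puts luciferase in frame. Cells were seeded at 2000 cells/well, attached for 10-12 hours, then exposed to compounds for 30-36 hours at 37C before ONE-Glo luminescence.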
Luc counter – Kinase-Glo luciferase inhibition (counter-screen); 200,000 compounds, 0.28% hits; Q27757; Kinase-Glo luciferase, ATP luminescence, 8 min; Potency, µM (doses to about 38.3 µM), without a hit: at the top dose activity change, negative = inhibition, most hits filed as inhibitors; AID 1379; further: on the % scale 0 is the no-effect control and ±100 the full control effect; nearly all actives have a fitted effect of over 60% in size
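Compounds were added to a substrate mix at pH 7.2 (50 mM imidazole, 10 uM ATP, within the enzyme's linear range), followed by Kinase-Glo detection reagent; luminescence was measured after 8 minutes at ambient temperature.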
Rab9 prom act – activates the Rab9 promoter | Potency, µM (doses to about 9.22 µM), for inactives: at the top dose activation, negative = inhibition, hits mostly activators | 320,000 compounds, 2.8% hits | Huh7 Rab9 promoter-luciferase reporter, luminescence, 24 h | AID 485297; further: % of control where 0% means no effect; nearly all actives have a fitted effect of over 60% in size
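Cells were plated at 1500 per well in reduced-serum medium with 10% FBS and left 2 h. Compound in DMSO was then added for 24 h at 37 °C. Reporter signal was read by luminescence after 10 min with luciferase detection reagent.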
NPC1 prom act – NPC1 promoter activation. Huh7 NPC1 promoter luciferase reporter, 24 h. Potency, µM (titrated, usually from 9.22 µM), inactives show at the highest dose activation, usual class: activators. 320,000 compounds, 2.4% hits. AID 485313; further: % of control where 0% means no effect; nearly all actives have a fitted effect of over 60% in size
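Stably transfected Huh7 (NPC1 promoter→luciferase), 1500 cells/well in Opti-MEM + 10% FBS, 2 h settle, then compound 24 h at 37 °C. Luminescence after 10 min with Amplite reagent.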
FLuc counter – firefly luciferase modulation, counter-screen for miR-21 project | purified FLuc, Km substrates, luminescence inhibition | Potency, µM (titrated, usually from 57.5 µM), inactives show top-dose activity change, negative = inhibition, actives largely listed as inhibitors | 360,000 compounds, 6.9% hits | AID 588342;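 further: plate controls were vehicle for no effect and reference inhibitor for full effect; nearly all actives have a fitted effect of over 55% in size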
Target sequence (P08659 whole entry, looked up): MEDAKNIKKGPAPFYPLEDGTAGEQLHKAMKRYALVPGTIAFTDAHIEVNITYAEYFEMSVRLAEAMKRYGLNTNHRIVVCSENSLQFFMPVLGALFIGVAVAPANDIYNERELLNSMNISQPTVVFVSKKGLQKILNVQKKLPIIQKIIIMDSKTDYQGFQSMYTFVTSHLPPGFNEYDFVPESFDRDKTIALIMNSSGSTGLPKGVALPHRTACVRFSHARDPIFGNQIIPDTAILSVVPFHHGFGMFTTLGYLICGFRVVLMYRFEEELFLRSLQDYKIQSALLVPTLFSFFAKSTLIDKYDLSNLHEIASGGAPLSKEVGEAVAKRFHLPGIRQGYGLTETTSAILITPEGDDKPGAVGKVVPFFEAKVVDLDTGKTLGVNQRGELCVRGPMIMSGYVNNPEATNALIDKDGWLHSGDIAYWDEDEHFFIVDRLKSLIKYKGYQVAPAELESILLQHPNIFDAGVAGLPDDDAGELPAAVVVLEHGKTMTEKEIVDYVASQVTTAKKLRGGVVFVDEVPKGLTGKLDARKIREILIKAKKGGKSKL
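Purified P. pyralis luciferase, 10 nM final, with Km-level 10 uM D-luciferin and 10 uM ATP in 50 mM Tris acetate pH 7.5, 10 mM Mg acetate, 0.01% Tween-20, 0.05% BSA; 6-point qHTS titration about 60 µM downward; luminescence read.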
* marks the source's active call; other numbers are inactive results. The call rests on the fitted dose curve; in most records, active means well fitted curve in the direction sought with a large enough effect; inconclusive means small, poorly fitted or top-dose-only effect, or another doubt; inactive means no such curve, though single readings can be large; an effect the other way counts as inactive or inconclusive. Potency means the concentration at half of the fitted maximal effect.

What do the screens show for `COc1ccc(/C=N/NC(=O)c2ccc(COc3ccccc3Cl)o2)c(OC)c1C`?
ELG1 genotox: 14%; SMN2 splice up: -8%; Luc counter: 2%; Rab9 prom act: -7%; NPC1 prom act: -6%; FLuc counter: 3%

Results for CCC(C)(C)NC(=O)Cc1ccccc1OC ?
ELG1 genotox: 0%; SMN2 splice up: 29%; Luc counter: -2%; Rab9 prom act: 9%; NPC1 prom act: -1%; FLuc counter: 2%

Results for O=C(Nc1nccc(-c2cccs2)n1)c1ccccc1Cl ?
ELG1 genotox: 5%; SMN2 splice up: -2%; Luc counter: -2%; Rab9 prom act: 18%; NPC1 prom act: 6%; FLuc counter: -17%

How did COc1ccc(/C=N/n2c(N)nc3ccccc32)cc1OC do in these assays?
ELG1 genotox: 17%; SMN2 splice up: 29%; Luc counter: -8%; Rab9 prom act: 26%; NPC1 prom act: inconclusive; FLuc counter: 5.4µM*

How did O=C(NNc1ncnc2c1cnn2-c1ccc(F)cc1)c1ccco1 do in these assays?
ELG1 genotox: 10%; Rab9 prom act: 11%; NPC1 prom act: 3%; FLuc counter: -16%

What do the screens show for `Cn1cccc1CNC(=O)Nc1ccc(Cl)c(Cl)c1`?
ELG1 genotox: inconclusive; SMN2 splice up: inconclusive; Luc counter: -10%; Rab9 prom act: 3.2µM*; NPC1 prom act: 4µM*; FLuc counter: 8.5µM*

How did CC(=O)c1ccc(NC(=O)c2cc(-c3ccc4c(c3)OCO4)on2)cc1 do in these assays?
SMN2 splice up: 6%; FLuc counter: -2%

What do the screens show for `O=C(CCCOc1ccc(Cl)cc1Cl)N1CCN(c2ccccn2)CC1`?
ELG1 genotox: -4%; SMN2 splice up: -3%; Luc counter: 2%; Rab9 prom act: 8%; NPC1 prom act: -3%; FLuc counter: -17%

What do the screens show for `CCOC(=O)C1CCN(C(C(=O)Nc2ccc3c(c2)OCCO3)c2ccccc2)CC1` (stereo not given)?
ELG1 genotox: -2%; SMN2 splice up: -16%; Luc counter: 0%; Rab9 prom act: -1%; NPC1 prom act: 0%; FLuc counter: -2%

What do the screens show for `CCOC(=O)c1ccc(-n2c(C)nc3ccccc3c2=O)cc1`?
ELG1 genotox: 0%; SMN2 splice up: 0%; Luc counter: 1%; Rab9 prom act: -4%; NPC1 prom act: 8%; FLuc counter: 2%

How did CN(/N=C/c1ccncc1)c1cnc2ccccc2n1 do in these assays?
ELG1 genotox: 2%; SMN2 splice up: 11µM*; Luc counter: -1%; Rab9 prom act: 4µM*; NPC1 prom act: inconclusive; FLuc counter: 4.8µM*

What do the screens show for `COc1ccccc1C(=O)N1CCN(c2ccccn2)CC1`?
ELG1 genotox: -1%; SMN2 splice up: -5%; Luc counter: -7%; Rab9 prom act: -3%; NPC1 prom act: 1%; FLuc counter: 0%

Results for CCOc1ccc(C(=O)COC(=O)CC)cc1 ?
ELG1 genotox: -1%; SMN2 splice up: 3%; Luc counter: -2%; Rab9 prom act: 0%; NPC1 prom act: -2%; FLuc counter: 5.4µM*

How did CC(=O)Oc1ccc(C(=O)Cc2ccc3ccccc3n2)c(O)c1C do in these assays?
ELG1 genotox: inconclusive; SMN2 splice up: inconclusive; Luc counter: -9%; Rab9 prom act: inconclusive; NPC1 prom act: inconclusive; FLuc counter: 5.4µM*

How did Cc1ccc(Nc2nc(COC(=O)C3CC3)cs2)cc1 do in these assays?
ELG1 genotox: inconclusive; SMN2 splice up: inconclusive; Luc counter: -2%; Rab9 prom act: 3.2µM*; NPC1 prom act: inconclusive; FLuc counter: 4.3µM*

What do the screens show for `O=C(CNc1cccc(F)c1)N1CCc2ccccc2C1`?
ELG1 genotox: inconclusive; Rab9 prom act: 4.5µM*; NPC1 prom act: 3.2µM*; FLuc counter: 13µM*

How did COc1ccc(NC(=O)Cc2coc3ccc4ccccc4c23)cc1S(=O)(=O)N1CCOCC1 do in these assays?
ELG1 genotox: 0%; SMN2 splice up: -17%; Luc counter: 1%; Rab9 prom act: -5%; NPC1 prom act: -4%; FLuc counter: 13µM*

Results for CC(C)(C)C(=O)Nc1ccc(Cl)c(-c2nc3ccccc3[nH]2)c1 ?
FLuc counter: -10%

What do the screens show for `COC(=O)c1sccc1NC(=O)/C=C/c1ccc(Cl)cc1Cl`?
ELG1 genotox: inconclusive; SMN2 splice up: 11µM*; Luc counter: -29%; Rab9 prom act: inconclusive; NPC1 prom act: inconclusive; FLuc counter: inconclusive
